Test results as given in PubChem BioAssay.

System: not listed separately
Assay: caspase-8 TRAIL sensitization, hit retest, confirmation, cell-based, NB7+caspase-8, with/without TRAIL, luminescence panel (AID 651596)
Conditions: NB7 neuroblastoma + caspase-8, without TRAIL, luminescence viability, without TRAIL, mean of runs, at 10 µM

SMILES	activity [%]
CCOC(=O)c1sc(NC(=O)c2cc(-c3ccccc3C)nc3ccccc23)c(C#N)c1C	40.4
COC(=O)C1=C(C)N(Cc2ccccc2)C(=NCC(C)C)N[C@H]1c1cccc(C(F)(F)F)c1	6.62
O=C(C[C@@H]1C/C=C/CC[C@H](Cc2ccc(F)cc2)C(=O)OC[C@@H](Cc2ccccc2)NC1=O)N[C@H](CO)Cc1ccccc1	95.8
CCCCCCc1cc2cc(S(=O)(=O)c3ccc(F)c(Cl)c3)c(=O)oc2cc1O	40
CCCCCc1cc(=O)oc2c(C(CCN(CC)CC)c3cc(OC)c(OC)c(OC)c3)c(OC)cc(OC)c12 (centres undefined)	54.7
CN(C)CCCNC(=O)c1ccc(-c2nc(-c3ccc(Cl)cc3)cs2)cc1	97.6
Cc1ccc(NC(=O)CSc2nc3ccc(Nc4nc(N5CCOCC5)nc(N5CCOCC5)n4)cc3s2)cc1	40.5
Cc1cc(NC(=O)c2cncc(Br)c2)ccc1NC(=O)c1cc2ccccc2o1	13.3
CCCCCCCNC(=O)C1(CC2CC(c3ccc(Cl)cc3)=NO2)CCNCC1 (centres undefined)	93.1

Biological target: Tumor necrosis factor receptor superfamily member 10B (Homo sapiens) (UniProt O14763)
Sequence (O14763 whole entry, looked up): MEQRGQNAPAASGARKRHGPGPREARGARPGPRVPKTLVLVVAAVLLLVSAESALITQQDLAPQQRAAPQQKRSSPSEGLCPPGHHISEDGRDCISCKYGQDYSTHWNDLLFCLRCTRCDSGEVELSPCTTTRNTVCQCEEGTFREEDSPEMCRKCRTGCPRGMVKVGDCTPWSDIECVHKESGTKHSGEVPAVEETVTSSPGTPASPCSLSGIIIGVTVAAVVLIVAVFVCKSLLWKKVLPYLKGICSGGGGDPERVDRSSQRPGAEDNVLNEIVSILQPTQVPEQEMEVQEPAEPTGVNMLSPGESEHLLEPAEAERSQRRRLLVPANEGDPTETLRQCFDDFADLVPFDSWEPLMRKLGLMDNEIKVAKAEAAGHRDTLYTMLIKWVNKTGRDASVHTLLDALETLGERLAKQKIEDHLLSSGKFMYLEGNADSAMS
Assay: TRAIL sensitizers in caspase-8 expressing neuroblastoma cells, dose response, NB7 cells plus caspase-8, luminescence, panel (AID 652002)
Conditions: NB7 neuroblastoma +caspase-8, TRAIL sensitization, luminescence viability, NB7+Caspase-8, with TRAIL, run 1; at 12.5 µM (top of the series)

SMILES	activity, % sensitization [%]
CCOC(=O)c1sc(NC(=O)c2cc(-c3ccccc3C)nc3ccccc23)c(C#N)c1C	16.7
CCCCCCc1cc2cc(S(=O)(=O)c3ccc(F)c(Cl)c3)c(=O)oc2cc1O	-8.78
CCCCCc1cc(=O)oc2c(C(CCN(CC)CC)c3cc(OC)c(OC)c(OC)c3)c(OC)cc(OC)c12 (centres undefined)	-8.61
Cc1ccc(NC(=O)CSc2nc3ccc(Nc4nc(N5CCOCC5)nc(N5CCOCC5)n4)cc3s2)cc1	-7.95
Cc1cc(NC(=O)c2cncc(Br)c2)ccc1NC(=O)c1cc2ccccc2o1	7.53

Biological target: Tumor necrosis factor receptor superfamily member 10B (Homo sapiens) (UniProt O14763)
Assay: as above
Conditions: NB7 neuroblastoma +caspase-8, TRAIL sensitization, luminescence viability, NB7+Caspase-8, with TRAIL, run 2; at 12.5 µM (top of the series)

SMILES	activity, % sensitization [%]
CCOC(=O)c1sc(NC(=O)c2cc(-c3ccccc3C)nc3ccccc23)c(C#N)c1C	-4.14
CCCCCCc1cc2cc(S(=O)(=O)c3ccc(F)c(Cl)c3)c(=O)oc2cc1O	-2.26
CCCCCc1cc(=O)oc2c(C(CCN(CC)CC)c3cc(OC)c(OC)c(OC)c3)c(OC)cc(OC)c12 (centres undefined)	49.1
Cc1ccc(NC(=O)CSc2nc3ccc(Nc4nc(N5CCOCC5)nc(N5CCOCC5)n4)cc3s2)cc1	-11.3
Cc1cc(NC(=O)c2cncc(Br)c2)ccc1NC(=O)c1cc2ccccc2o1	53.9

System: not listed separately
Assay: as above
Conditions: NB7 neuroblastoma +caspase-8, no TRAIL, compound-alone cytotoxicity counter-screen, luminescence viability, NB7+Caspase-8, run 1; at 12.5 µM (top of the series) unless noted

SMILES	activity, % sensitization
CCOC(=O)c1sc(NC(=O)c2cc(-c3ccccc3C)nc3ccccc23)c(C#N)c1C	4.11%
CCCCCCc1cc2cc(S(=O)(=O)c3ccc(F)c(Cl)c3)c(=O)oc2cc1O	-6.43%
CCCCCc1cc(=O)oc2c(C(CCN(CC)CC)c3cc(OC)c(OC)c(OC)c3)c(OC)cc(OC)c12 (centres undefined)	-1%
Cc1ccc(NC(=O)CSc2nc3ccc(Nc4nc(N5CCOCC5)nc(N5CCOCC5)n4)cc3s2)cc1	-21% [at 6.25 µM]
Cc1cc(NC(=O)c2cncc(Br)c2)ccc1NC(=O)c1cc2ccccc2o1	12.3%

System: not listed separately
Assay: as above
Conditions: NB7 neuroblastoma +caspase-8, no TRAIL, compound-alone cytotoxicity counter-screen, luminescence viability, NB7+Caspase-8, run 2; at 12.5 µM (top of the series) unless noted

SMILES	activity, % sensitization [%]
CCOC(=O)c1sc(NC(=O)c2cc(-c3ccccc3C)nc3ccccc23)c(C#N)c1C	-11.3
CCCCCCc1cc2cc(S(=O)(=O)c3ccc(F)c(Cl)c3)c(=O)oc2cc1O	-24.8
CCCCCc1cc(=O)oc2c(C(CCN(CC)CC)c3cc(OC)c(OC)c(OC)c3)c(OC)cc(OC)c12 (centres undefined)	3.69
Cc1ccc(NC(=O)CSc2nc3ccc(Nc4nc(N5CCOCC5)nc(N5CCOCC5)n4)cc3s2)cc1	-31.8
Cc1cc(NC(=O)c2cncc(Br)c2)ccc1NC(=O)c1cc2ccccc2o1	28.1
